Source: PubChem
KB-V1 cytotox: kills drug-selected multidrug resistant KB-V1 cells | AID 1347076 | 400,000 tested, 3.4% active | Potency, µM (series often up to 46.1 µM), actives largely listed as cytotoxic | KB-V1 MDR cells viability, CellTiter-Glo, 72 h; note: % is set by controls: 0 for no effect and ±100 for the full control effect; nearly all actives have a fitted effect of over 60% in size
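Cells of the MDR subline KB-V1 are plated, dosed with compound at multiple concentrations, and incubated 72 h at 37 degrees C; CellTiter-Glo is then added and luminescence read after 10 min.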
SW480 rereplic: DNA re-replication induction in SW480 cells | SW480 DNA re-replication, Hoechst DNA content imaging, 48 h | Potency, µM (doses to about 46.1 µM), for inactives: at the highest dose re-replication activation, actives largely listed as activators | 340,000 tested, 1.8% active | AID 624297; note: % of control where 0% means no effect; nearly all actives have a fitted effect of over 55% in size
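250 cells/well; 23 nL cpd via pin tool; 48 hr, 37 C, 5% CO2; Hoechst 40 min; imager read of total nuclear intensity, ex 405/em 500-530 nm.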
KB-3-1 tox: KB-3-1 parental cell cytotoxicity; KB-3-1 viability, CellTiter-Glo ATP luminescence, 72 h; Potency, µM (doses to about 46.1 µM), hits mostly cytotoxic; 400,000 tested, 1.4% active; AID 1347075; note: % is set by controls: 0 for no effect and ±100 for the full control effect; nearly all actives have a fitted effect of over 60% in size
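Cytotoxicity measured as CellTiter-Glo luminescence after 72 h at 37 C. Compound titrations were pinned onto drug-naive KB-3-1 parental adenocarcinoma cells grown in DMEM with 10% FBS, and normalized data fitted to concentration-response curves.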
MCF10A rerep: induces DNA re-replication in MCF 10a normal breast cells. AID 624296. 350,000 tested, 2.9% active. MCF 10A DNA re-replication, Hoechst nuclear intensity, 48 h. Potency, µM (top dose mostly 46.1 µM), for inactives: at the highest dose activity, positive = re-replication, actives largely listed as activators; note: % of control where 0% means no effect; nearly all actives have a fitted effect of over 50% in size
HT1080 IDH1KD tx: kills HT-1080 cells with IDH1 knockdown; HT-1080 IDH1 knockdown viability, ATP luminescence, 48 h; Potency, µM (series often up to 46.1 µM), for inactives: at the top dose activity, negative = toxicity, usual class: cytotoxic; 360,000 tested, 2% active; AID 686971;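 note: 0% = DMSO wells and -100% = cell-free medium wells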
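CellTiter-Glo luminescence after 48 h compound exposure at 37 degrees C of IDH1-knockdown HT-1080 cells in 5% FBS RPMI. %Activity scaled between DMSO wells and cell-free media wells, with curves fitted and assigned curve classes.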
HT1080NT lethal: kills 2HG-producing HT-1080-NT fibrosarcoma cells. HT-1080-NT fibrosarcoma viability, CellTiter-Glo ATP luminescence, 48 h. Potency, µM (doses to about 46.1 µM), without a hit: top-dose activity, negative = less viability, actives largely listed as cytotoxic. 360,000 tested, 1.6% active. AID 686970;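 note: NT is the 2HG producing partner of a matched IDH1 knockdown line; 0% = DMSO-treated cells and -100% = media-only wells without cells; nearly all actives have a fitted effect of over 55% in size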
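HT-1080-NT; 750 cells/well; 5% FBS RPMI; 48 h compound, 37 degrees C; CellTiter-Glo luminescence; curve fitting and curve-class assignment.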
Numbers without * were called inactive; i = inactive; ? = inconclusive; nt = not tested or not shown. Compounds with a hit are over-represented: about 8% of the library has one in this group of screens. Calls come from the whole dose curve; as a rule, active = well fitted curve in the direction sought with a large enough effect; inconclusive = small, poorly fitted or top-dose-only effect, or another doubt; inactive = no such curve, though single readings can be large; an effect the other way counts as inactive or inconclusive. Potency is the fitted concentration of half-maximal effect.

SMILES | KB-V1 cytotox | SW480 rereplic | KB-3-1 tox | MCF10A rerep | HT1080 IDH1KD tx | HT1080NT lethal
Cc1cc(/C=C2\SC(=S)N(Cc3ccco3)C2=O)c(C)n1-c1cccnc1 | ? | 1.0% | i | 26.9% | -4.2% | -0.7%
COc1ccc(NS(=O)(=O)c2cc(NC(=O)c3ccc(Cl)cc3)ccc2N2CCOCC2)cc1 | 5.8µM* | 1.46µM* | ? | 2.31µM* | 2.59µM* | 2.31µM*
O=C(Nc1ccccc1Cl)C1CCN(c2nc3ccccc3[nH]2)CC1 | i | nt | i | nt | nt | nt
CCCCCCCCNC(=O)/C(C#N)=C/c1ccccc1[N+](=O)[O-] | 16.4µM* | -38.6% | ? | ? | -16.8% | -19.3%
Cc1ccc(-c2noc(CC(=O)c3ccc([N+](=O)[O-])cc3)n2)cc1 | 16.4µM* | -2.0% | i | 11.2% | -0.1% | 0.0%
CN1CCC(=C2c3ccccc3CCc3sccc32)CC1 | ? | 12.4% | i | -63.0% | ? | 18.4µM*
COc1ccccc1OCc1ccc(C(=O)Nc2cc(OC)c(OC)c(OC)c2)o1 | i | ? | i | ? | -16.1% | -1.9%
O=C(c1cccs1)N1CCCc2ccccc21 | ? | -3.4% | i | 22.9% | -13.2% | 2.3%
O=C(CSc1nnc(-c2ccccc2)n1-c1ccccc1)N1c2ccccc2Sc2ccccc21 | i | -0.7% | i | 15.2% | 8.1% | 9.8%
Cc1ccccc1OCC(=O)NCC(=O)OCC(=O)c1ccc(Br)cc1 | i | nt | i | nt | nt | nt
Cc1cccc(NC(=O)CSc2nc3ccccc3nc2N2CCCCC2)c1 | ? | 27.6% | ? | ? | -26.1% | -19.7%
Cc1ccc(/C=C/c2nc3ccccc3c(=O)n2CCc2ccccc2)cc1 | 2.59µM* | 10.0% | i | ? | -12.0% | -18.7%
COc1ccc(/C=N/NC(=O)c2[nH]c3ccc(C)cc3c2-c2ccccc2)c(C(=O)O)c1OC | i | ? | i | 5.8µM* | ? | ?
CC1CCN(C(=O)c2ccc3c(c2)N(Cc2ccccc2F)C(=O)c2ccccc2S3(=O)=O)CC1 | i | nt | i | nt | nt | nt
COc1cc(C(=O)Oc2cccc(/C=N/NC(=O)c3cccnc3)c2)cc(OC)c1OC | i | ? | i | -7.5% | 18.4µM* | ?
Cc1cc(C(=O)N/N=C/c2ccc3ccccc3c2)n[nH]1 | i | 8.5% | i | 3.0% | -16.9% | -13.9%
CSc1n[nH]c(-c2sccc2OCc2ccc(C)cc2)n1 | 16.4µM* | -4.5% | i | 19.3% | 7.2% | -2.1%
Cn1c(SCCOc2ccccc2Cl)nnc1-c1cccs1 | 18.4µM* | -2.4% | i | 4.4% | -13.1% | -25.8%
O=C(CSc1nc2nc(-c3cccs3)cc(C(F)(F)F)c2c(=O)[nH]1)Nc1ccc(F)c(F)c1 | ? | -31.3% | 14.6µM* | 18.4µM* | ? | ?
Nc1nc(N)c2cc(CNc3ccc(Cl)c(Cl)c3)ccc2n1 | 16.4µM* | nt | ? | nt | 3.26µM* | 1.84µM*
COc1ccc(NC(=O)C(C)N2c3cccc4cccc(c34)S2(=O)=O)cc1OC (stereo not drawn) | 5.17µM* | 13µM* | 18.4µM* | 8.2µM* | ? | ?
CCCc1nn(C)c(C(=O)Nc2ccccc2)c1Cl | 18.4µM* | -2.2% | i | 14.6% | 8.4% | 16.5%
O=C(NCCc1ccccc1)c1cc([N+](=O)[O-])ccc1N1CCOCC1 | i | 4.2% | i | 0.9% | -2.3% | -9.5%
CC(C)c1ccc(NC(=O)CN(C)S(=O)(=O)c2ccc3c(c2)n(C)c(=O)c(=O)n3C)cc1 | i | nt | i | nt | nt | nt
COc1cc(/C=N/NC(=O)c2cc(C3CC3)[nH]n2)ccc1O | i | 25.2% | i | -7.7% | 5.5% | 0.0%
SMILES | KB-V1 cytotox | SW480 rereplic | KB-3-1 tox | MCF10A rerep | HT1080 IDH1KD tx | HT1080NT lethal
O=C(c1ccncc1)N1N=C(c2ccc(Br)cc2)CC1c1ccccc1O (stereo not drawn) | 20.6µM* | 6.1% | i | ? | ? | ?
O=C(c1oc2ccccc2c1N1CCCCC1)N1CCCCC1 | 14.6µM* | 0.3% | i | -1.0% | -15.2% | -5.0%
O=S(=O)(c1ccc(S(=O)(=O)N(Cc2cccs2)CC2CCCO2)cc1)N1CCCCC1 (stereo not drawn) | 7.31µM* | -1.6% | i | ? | -9.0% | 3.8%
COc1ccc(-c2ccc3[nH]c4c(c3c2)CCN2C(=O)[C@@H]([C@H](C)O)[C@@H](N(C)C(=O)Nc3cc(Cl)cc(Cl)c3)C[C@@H]42)cc1 | i | nt | ? | nt | 15.0% | ?
Cc1cc(C)cc(-n2ccnc(NCc3ccc(F)cc3)c2=O)c1 | i | nt | i | nt | nt | nt
Cc1ccc(Cl)cc1N1CCN(C(=O)c2cc(S(=O)(=O)N3CCCCCC3)cn2C)CC1 | i | nt | i | nt | nt | nt
CN1CCN(c2nc(-c3cccs3)cc(C(F)(F)F)n2)CC1 | 16.4µM* | 9.1% | i | ? | 9.0% | 3.6%
CC(=O)c1ccc(Nc2c3c(nc4ccccc24)CCCC3)cc1 | i | ? | ? | 14.6µM* | ? | ?
Cc1cccc(N2CCN(c3ncnc4c3nc3n4CCCCC3)CC2)c1C | i | nt | i | nt | nt | nt
COC(=O)[C@@]12C[C@@H](CC(=O)NCc3ccc(OC)c(OC)c3)C(=O)N(Cc3cccc4ccccc34)C1=CCC(C)(C)C2 | 20.6µM* | nt | i | nt | -28.1% | ?
O=C(CN1CCCc2ccccc21)N/N=C/c1ccc(F)cc1F | i | -3.1% | i | ? | -14.4% | 6.0%
Cc1ccc2[nH]c(=O)c(-c3nc4ccccn4c3NCc3ccco3)cc2c1 | 8.2µM* | -5.2% | i | -0.4% | ? | ?
NC(=O)c1c(-c2ccc(Cl)cc2Cl)csc1NC(=O)Cc1ccccc1 | ? | -14.9% | ? | 23.1µM* | ? | ?
O=S(=O)(CCN1CCN(C(c2ccccc2)c2ccccc2)CC1)C(F)(F)F | i | ? | i | ? | 17.8µM* | ?
O=C(O)c1ccc(NC2=C/C(=N/S(=O)(=O)c3ccccc3)c3ccccc3C2=O)cc1 | ? | 3.26µM* | 18.4µM* | ? | 5.8µM* | 4.11µM*
Cc1noc(C)c1COc1ccc(C(=O)N2CCN(c3cccc(Cl)c3)CC2)cc1 | i | -3.6% | i | ? | 2.4% | 15.0%
